1 molecule from PubChem BioAssay AID2284144 (EPA ToxCast) can be followed below.

SMILES strings stand for the structures. Calls of active or inactive are those of the source. The calls were made as follows: active = hit-call score of the fitted dose curve at least 0.9, where 1 is the maximum; inactive = score below 0.9.

human Adrenoceptor alpha2C Antagonism, ADRA2C (gene 152), sequence (P18825 whole entry, looked up): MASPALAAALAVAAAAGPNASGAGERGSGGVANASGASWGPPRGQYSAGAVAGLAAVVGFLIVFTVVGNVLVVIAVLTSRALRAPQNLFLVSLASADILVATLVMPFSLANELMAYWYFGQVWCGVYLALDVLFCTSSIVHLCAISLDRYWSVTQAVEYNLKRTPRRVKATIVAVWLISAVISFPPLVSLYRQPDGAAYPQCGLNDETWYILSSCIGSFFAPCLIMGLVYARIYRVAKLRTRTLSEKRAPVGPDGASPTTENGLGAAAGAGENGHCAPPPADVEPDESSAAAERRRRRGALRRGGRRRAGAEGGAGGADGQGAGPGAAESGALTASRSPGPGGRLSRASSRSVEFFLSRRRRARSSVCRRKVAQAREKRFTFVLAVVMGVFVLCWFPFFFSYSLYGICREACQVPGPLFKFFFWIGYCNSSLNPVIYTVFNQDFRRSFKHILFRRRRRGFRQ

For the experiment, the target named is human Adrenoceptor alpha2C Antagonism, ADRA2C (gene 152) (UniProt P18825). As to the kind of experiment: ERF_TW_GPCR_hADRA2C: Eurofins (ERF) G Protein-Coupled Receptor (GPCR) Radioligand Binding LeadHunter Assay for human Adrenoceptor alpha2C Antagonism. The procedure:
ERF_TW_GPCR_hADRA2C is a biochemical, single-readout assay that uses extracted gene-proteins in a cell-free assay. Measurements were taken 1 hour after chemical dosing in a 96-well plate. See alpha2C Human Adrenoceptor GPCR Binding (Antagonist Radioligand) Assay, Panlabs.ERF_TW_GPCR_hADRA2C is an assay component calculated from the ERF_TW_GPCR_hADRA2C assay. It is designed to measure radioligand binding using a type of binding reporter as detected by scintillation counting with radiometry technology.Data from the assay component ERF_TW_GPCR_hADRA2C was analyzed at the assay endpoint, ERF_TW_GPCR_hADRA2C, in the positive analysis fitting direction relative to DMSO as the negative control and baseline of activity. Using a type of binding reporter, loss-of-signal activity can be used to understand changes in radioligand binding as they relate to gene ADRA2C. To generalize the intended target to other relatable targets, this assay endpoint is annotated to the gpcr intended target family, where the subfamily is adrenoceptor.
Human recombinant adrenergic alpha2C receptor expressed in CHO-K1 cells are used in modified Tris-HCl buffer pH 7.4. A 2 ug aliquot of membrane is incubated with 0.5 nM [3H]Rauwolscine for 60 minutes at 25C. […] Membranes are filtered and washed, the filters are then counted to determine [3H]Rauwolscine specifically bound. […]
A word on the AC50: it is the concentration giving half of the maximal activity seen. Take `O=C(/C=C/c1ccc(O)cc1)CC(=O)/C=C/c1ccc(O)cc1`: the AC50 is 602 nM (active).
